Laboratory results from PubChem BioAssay (NCI).
Compounds without any hit were thinned out: in the full panel of roughly 83,000, 20% have a hit.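 Percent growth is the endpoint: 0 to 100 indicates growth inhibition (40 means 60% inhibition), 0 means no net growth, and negative values indicate cell death.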 Activity calls are given as the source filed them. The calls were made as follows: active = growth percent below 10; inactive = the rest.

system: OVCAR-5 ovarian; test: NCI-60 one-dose screen, 48 h (100 = growth as untreated, 0 = no growth, -100 = all killed); settings: 10 µM unless noted

SMILES	growth
N#Cc1c(N)nc(NCCO)nc1-c1ccc(F)cc1	105% (inactive)
CC/C=C\C[C@H](O)C/C=C1/C(=O)C=C[C@@H]1C/C=C\CCCCO	39.2% (inactive)
FC(F)(F)c1cc(Nc2ccc3cc(OCCCN4CCOCC4)ccc3n2)ccc1Cl	59.1% (inactive)
N#C/C(=C\c1ccc(Br)cc1)n1nnc2cc(F)c(F)cc21	3.24% (active)
CNC(=O)NCC1OC(n2cnc3c(NC(=O)Nc4ccccc4)ncnc32)C(O[Si](C)(C)C(C)(C)C)C1CC(=O)N(C)OC (centres undefined)	44.1% (inactive)
CN(C)CC1C(=O)O[C@H]2[C@H]1CC/C(COC(=O)c1cc3ccccc3[nH]1)=C\CC[C@@]1(C)O[C@@H]21 (some centres undefined)	-5.25% (active)
S=C(Cc1ccc2c(c1)CCCC2)N1CCOCC1	99.2% (inactive)
Cc1cc(Cl)nc(NCc2cc(Nc3ccnc4cc(Cl)ccc34)ccc2F)n1	107% (inactive)
COC(=O)[C@]12CC[C@@H](C)[C@H](C)[C@@H]1C1=CC[C@@H]3[C@@]4(C)C(C=O)=C[C@@](C)(CO)[C@@H]4[C@H](O)C[C@@]3(C)[C@]1(C)CC2	-19.7% (active)
CCN1CCN(c2cc(C)nc(NCc3cc(Nc4ccnc5cc(Cl)ccc45)ccc3F)n2)CC1	56% (inactive)
C=CCOC1=CC(=O)c2ccccc2C1=O	110% (inactive)
COc1ccc(-c2nc(SC(C)C)nc(NNC(N)=S)c2C#N)cc1	66% (inactive)
Cc1cc(C)c2c(-c3nnc(N)s3)cc(=O)oc2c1	103% (inactive)
Oc1c(CN2CCCC2)cc(COCc2ccc(Br)cc2)c2cccnc12	29.6% (inactive)
O=[N+]([O-])c1ccc(-c2cc(-c3ccc(Nc4nc(Nc5ccc(Cl)cc5)nc(Nc5ccc(Cl)cc5)n4)cc3)no2)cc1	70.7% (inactive)
O=C1/C(=C/c2ccc(F)cc2)C=C(c2ccccc2)N1CCc1ccccc1	78.7% (inactive)
O=C(O)c1ccc2c(c1Cl)C(=O)c1ccccc1C2=O	102% (inactive)
COc1cc(N=Nc2ccc(N)cc2)c(OC)cc1N=Nc1ccccc1.[Cl][Zn][Cl]	96.4% (inactive)
O=[N+]([O-])c1ccc(OCCO)cc1	97.1% (inactive)

SMILES	growth
CCN(CC)c1nc(SCC(=O)Nc2nc3ccc(C)cc3s2)nc(-c2ccccc2)c1C#N	77.4% (inactive)
Cc1cc(NCCCCNc2ccnc3cc(Cl)ccc23)nc(Nc2ccc(C(=O)N3CCCC3)cc2)n1	108% (inactive)
COc1ccc(-c2nc3c(c(=O)n2C(C)=O)C(c2ccc(Cl)cc2)c2sc4c(Cl)cccc4c2O3)cc1 (centres undefined)	-13.8% (active)
COc1ccc2[nH]c(O)c(/C=c3/cc4c(c(-c5ccc(F)c(OC)c5)n3)=Nc3ccccc3-4)c2c1	93.9% (inactive)
N#CC1=C(/N=C/c2ccccc2)Oc2c(ccc3ccccc23)C1c1ccccc1 (centres undefined)	28.8% (inactive)
CC(=O)C(C)Cc1cc2c(cc1C)C(C)(C)CCC2(C)C (centres undefined)	98.6% (inactive)
Cc1ccc(Nc2nc(N)nc(CSCC(=O)NN)n2)cc1	103% (inactive)
Cc1ccc(-c2c(-c3ccccc3)c(=O)oc3ccc(C)cc23)cc1	113% (inactive)
N#C/C(=C\c1ccc2c(c1)OCO2)n1nnc2cc(F)c(F)cc21	96.8% (inactive)
Cc1cccc(Cc2cnc(NC(=O)/C=C/c3ccco3)s2)c1	39.1% (inactive)
N=C(N)c1ccc(-c2ccc(-c3cncc4ccccc34)s2)s1	-69.3% (active)
COc1ccc2occ(C3=C(c4c[nH]c5ccccc45)C(=O)N(O)C3=O)c2c1	104% (inactive)
C=C(C)[C@@H]1CC[C@]2(C(=O)NC3CCCCC3)CC[C@]3(C)[C@H](CC[C@@H]4[C@@]5(C)CCCNC(C)(C)[C@@H]5CC[C@]43C)[C@@H]12	82.8% (inactive)
O=C(/C=C/c1ccco1)c1ccc(Nc2nc(Nc3ccc(F)cc3)nc(Nc3ccc(Cl)cc3)n2)cc1	64.9% (inactive)
COC(=O)[C@]12CC[C@@H](C)[C@H](C)[C@@H]1C1=CC[C@@H]3[C@@]4(C)C(C=O)=C[C@@](C)(COC(=O)c5ccco5)[C@@H]4C(=O)C[C@@]3(C)[C@]1(C)CC2	59.4% (inactive)
COc1cccc(-c2nn(-c3ccccc3)cc2-c2ccnc(NCCNC(=O)Nc3ccc(Cl)c(Cl)c3)c2)c1	41.7% (inactive)
Cc1cc(N2CCCC2)nc(NCc2cc(Nc3ccnc4cc(Cl)ccc34)ccc2F)n1	-11.8% (active)
COc1cc(/C=C/C(=O)c2c(C)nc3ccccc3c2C)ccc1OCCCN1CCN(C(=O)c2ccco2)CC1	95.5% (inactive)

system: OVCAR-4 ovarian; test: as above; settings: 10 µM unless noted

SMILES	growth
N#Cc1c(N)nc(NCCO)nc1-c1ccc(F)cc1	95.6% (inactive)
CC/C=C\C[C@H](O)C/C=C1/C(=O)C=C[C@@H]1C/C=C\CCCCO	49.7% (inactive)
FC(F)(F)c1cc(Nc2ccc3cc(OCCCN4CCOCC4)ccc3n2)ccc1Cl	48.6% (inactive)
N#C/C(=C\c1ccc(Br)cc1)n1nnc2cc(F)c(F)cc21	29.8% (inactive)
CNC(=O)NCC1OC(n2cnc3c(NC(=O)Nc4ccccc4)ncnc32)C(O[Si](C)(C)C(C)(C)C)C1CC(=O)N(C)OC (centres undefined)	19% (inactive)
CN(C)CC1C(=O)O[C@H]2[C@H]1CC/C(COC(=O)c1cc3ccccc3[nH]1)=C\CC[C@@]1(C)O[C@@H]21 (some centres undefined)	-9.35% (active)
S=C(Cc1ccc2c(c1)CCCC2)N1CCOCC1	96.6% (inactive)
Cc1cc(Cl)nc(NCc2cc(Nc3ccnc4cc(Cl)ccc34)ccc2F)n1	9.24% (active)
COC(=O)[C@]12CC[C@@H](C)[C@H](C)[C@@H]1C1=CC[C@@H]3[C@@]4(C)C(C=O)=C[C@@](C)(CO)[C@@H]4[C@H](O)C[C@@]3(C)[C@]1(C)CC2	-5.06% (active)
CCN1CCN(c2cc(C)nc(NCc3cc(Nc4ccnc5cc(Cl)ccc45)ccc3F)n2)CC1	50.5% (inactive)
C=CCOC1=CC(=O)c2ccccc2C1=O	42.1% (inactive)
COc1ccc(-c2nc(SC(C)C)nc(NNC(N)=S)c2C#N)cc1	86.3% (inactive)
Cc1cc(C)c2c(-c3nnc(N)s3)cc(=O)oc2c1	100% (inactive)
Oc1c(CN2CCCC2)cc(COCc2ccc(Br)cc2)c2cccnc12	-5.71% (active)
O=[N+]([O-])c1ccc(-c2cc(-c3ccc(Nc4nc(Nc5ccc(Cl)cc5)nc(Nc5ccc(Cl)cc5)n4)cc3)no2)cc1	31.4% (inactive)
O=C1/C(=C/c2ccc(F)cc2)C=C(c2ccccc2)N1CCc1ccccc1	39.3% (inactive)
O=C(O)c1ccc2c(c1Cl)C(=O)c1ccccc1C2=O	81.3% (inactive)
COc1cc(N=Nc2ccc(N)cc2)c(OC)cc1N=Nc1ccccc1.[Cl][Zn][Cl]	92.3% (inactive)
O=[N+]([O-])c1ccc(OCCO)cc1	102% (inactive)

SMILES	growth
CCN(CC)c1nc(SCC(=O)Nc2nc3ccc(C)cc3s2)nc(-c2ccccc2)c1C#N	80.7% (inactive)
Cc1cc(NCCCCNc2ccnc3cc(Cl)ccc23)nc(Nc2ccc(C(=O)N3CCCC3)cc2)n1	48.4% (inactive)
COc1ccc(-c2nc3c(c(=O)n2C(C)=O)C(c2ccc(Cl)cc2)c2sc4c(Cl)cccc4c2O3)cc1 (centres undefined)	24.4% (inactive)
COc1ccc2[nH]c(O)c(/C=c3/cc4c(c(-c5ccc(F)c(OC)c5)n3)=Nc3ccccc3-4)c2c1	6.42% (active)
N#CC1=C(/N=C/c2ccccc2)Oc2c(ccc3ccccc23)C1c1ccccc1 (centres undefined)	62.7% (inactive)
CC(=O)C(C)Cc1cc2c(cc1C)C(C)(C)CCC2(C)C (centres undefined)	104% (inactive)
Cc1ccc(Nc2nc(N)nc(CSCC(=O)NN)n2)cc1	93.7% (inactive)
Cc1ccc(-c2c(-c3ccccc3)c(=O)oc3ccc(C)cc23)cc1	98.5% (inactive)
N#C/C(=C\c1ccc2c(c1)OCO2)n1nnc2cc(F)c(F)cc21	64.6% (inactive)
Cc1cccc(Cc2cnc(NC(=O)/C=C/c3ccco3)s2)c1	55.6% (inactive)
N=C(N)c1ccc(-c2ccc(-c3cncc4ccccc34)s2)s1	-90.4% (active)
COc1ccc2occ(C3=C(c4c[nH]c5ccccc45)C(=O)N(O)C3=O)c2c1	112% (inactive)
C=C(C)[C@@H]1CC[C@]2(C(=O)NC3CCCCC3)CC[C@]3(C)[C@H](CC[C@@H]4[C@@]5(C)CCCNC(C)(C)[C@@H]5CC[C@]43C)[C@@H]12	44.6% (inactive)
O=C(/C=C/c1ccco1)c1ccc(Nc2nc(Nc3ccc(F)cc3)nc(Nc3ccc(Cl)cc3)n2)cc1	78.4% (inactive)
COC(=O)[C@]12CC[C@@H](C)[C@H](C)[C@@H]1C1=CC[C@@H]3[C@@]4(C)C(C=O)=C[C@@](C)(COC(=O)c5ccco5)[C@@H]4C(=O)C[C@@]3(C)[C@]1(C)CC2	29.8% (inactive)
COc1cccc(-c2nn(-c3ccccc3)cc2-c2ccnc(NCCNC(=O)Nc3ccc(Cl)c(Cl)c3)c2)c1	36.4% (inactive)
Cc1cc(N2CCCC2)nc(NCc2cc(Nc3ccnc4cc(Cl)ccc34)ccc2F)n1	-14.9% (active)
COc1cc(/C=C/C(=O)c2c(C)nc3ccccc3c2C)ccc1OCCCN1CCN(C(=O)c2ccco2)CC1	25.2% (inactive)
